# Screening data deposited in PubChem BioAssay by several laboratories.
# An excerpt weighted towards active compounds, which were near 3.9% of everything screened.
# BoNT-F LC inh – blocks Botulinum neurotoxin F light chain protease; Multiplex microsphere protease cleavage assay, flow cytometry; inhibition, % at 10 µM; 360,000 compounds, 0.22% hits; in the data active means inhibition above about 35%, passing the limit was not always enough; inconclusive means no clear call, values can overlap the other calls
# 3CLpro inhibitor – SARS-CoV 3CLpro protease inhibition. P0C6X7. recombinant SARS-CoV 3CLpro, quenched FRET peptide cleavage. inhibition, % at 6 µM. 290,000 compounds, 0.14% hits. AID 1706; in the data active means inhibition above about 12%
# BoNT-A LC inh2 – blocks Botulinum neurotoxin A light chain protease. multiplex microsphere protease substrate cleavage, flow cytometry. 360,000 compounds, 0.17% hits. inhibition, % at 10 µM
# Anthrax LF inh2 – blocks Bacillus anthracis lethal factor protease; P15917; multiplex microsphere protease cleavage assay, LF; inhibition, % at 10 µM; 360,000 compounds, 0.12% hits
# Target sequence (P15917 whole entry, looked up): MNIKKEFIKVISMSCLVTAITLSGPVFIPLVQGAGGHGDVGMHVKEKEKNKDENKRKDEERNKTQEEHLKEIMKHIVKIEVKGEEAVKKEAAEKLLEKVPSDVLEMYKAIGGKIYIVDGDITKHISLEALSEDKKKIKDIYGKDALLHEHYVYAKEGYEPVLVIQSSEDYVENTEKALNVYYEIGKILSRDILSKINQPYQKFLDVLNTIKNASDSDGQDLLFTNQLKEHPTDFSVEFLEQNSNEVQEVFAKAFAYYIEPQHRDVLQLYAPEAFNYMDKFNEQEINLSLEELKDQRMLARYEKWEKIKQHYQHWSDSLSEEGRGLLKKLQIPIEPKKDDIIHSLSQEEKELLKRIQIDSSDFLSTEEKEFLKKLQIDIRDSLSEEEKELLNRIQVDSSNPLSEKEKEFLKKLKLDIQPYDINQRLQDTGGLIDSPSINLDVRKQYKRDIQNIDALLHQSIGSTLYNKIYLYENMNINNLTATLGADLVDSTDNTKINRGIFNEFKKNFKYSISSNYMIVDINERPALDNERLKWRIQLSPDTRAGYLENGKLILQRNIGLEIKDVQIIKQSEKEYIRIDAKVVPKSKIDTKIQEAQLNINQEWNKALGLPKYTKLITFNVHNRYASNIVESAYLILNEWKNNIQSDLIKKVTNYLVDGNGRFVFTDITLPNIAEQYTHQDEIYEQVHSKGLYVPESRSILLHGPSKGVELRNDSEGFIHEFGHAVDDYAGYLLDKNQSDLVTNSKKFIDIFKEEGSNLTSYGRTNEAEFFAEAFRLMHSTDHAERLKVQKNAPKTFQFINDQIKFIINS
# CCHFV vOTU inh – CCHFV vOTU protease inhibition. inhibition, % at 11.5 µM. AID 651958. 370,000 compounds, 0.55% hits. Pep-AMC fluorescence; in the data active means inhibition above about 30%
# Autofluor counter – counter-screen for toxin protease inhibitors: compound fluorescence. compound autofluorescence counterscreen, microsphere flow cytometry; stronger effect = higher value. fluorescence intensity (no concentration beside the values). 360,000 compounds, 3.1% hits. AID 624483; in the data active means fluorescence intensity above about 16000; inconclusive means no clear call, values can overlap the other calls
# A number is an active result; - = inactive; ? = inconclusive; . = no result shown. Unless noted, no stated cut-off is given here; in the data, active means inhibition above about 30%; inconclusive means no clear call, values can overlap the other calls; inactive means below that.
SMILES,BoNT-F LC inh,3CLpro inhibitor,BoNT-A LC inh2,Anthrax LF inh2,CCHFV vOTU inh,Autofluor counter
COC(=O)[C@]12C[C@H](CC(=O)NCC3CCCCC3)C(=O)N(CCc3ccc(OC)c(OC)c3)C1=C[C@H](C1CCCC1)O[C@@H]2C,.,.,.,.,-,.
CCOC(=O)[C@]12CCCC=C1N(Cc1ccc(OC)cc1)C(=O)[C@@H]2CC(=O)NCCc1ccccc1OC,.,.,.,.,-,.
CCc1nc2cc(Cl)c(Cl)cc2[nH]1,-,-,?,-,-,23720
O=S1(=O)c2c(NCc3ccco3)cccc2Oc2ccccc2CN1Cc1cn(Cc2cccc(F)c2)nn1,.,.,.,.,-,.
O=S(=O)(c1cccc(Cl)c1)N1CCCC1,-,-,-,-,.,24145
OC(c1ccc(Cl)c(Cl)c1)c1ncc(-c2ccc(Cl)cc2)[nH]1 (centres undefined),-,.,-,-,-,-
CCN(CC)S(=O)(=O)c1cccc(-c2nnc(SCC(=O)NC3CCCCCC3)n2N)c1,-,-,-,-,-,22076
CCOc1cc(C(=O)OCC(=O)c2c(C)[nH]c3ccccc23)ccc1OCC(=O)N1CCOCC1,-,-,?,-,-,21648
CN(C)c1nc2ccc(OCCN3CCCCC3)cc2s1,-,-,-,-,-,23663
O=C(NCCO)c1ccc2nc(-c3ccco3)c(-c3ccco3)nc2c1,-,-,-,-,77,-
COc1ccc2c(Cl)c(C(=O)N/N=C/c3ccc4c(c3)OCO4)sc2c1,-,-,-,-,-,-
COC(=O)[C@]12C[C@H](CC(=O)N3CCCC3)C(=O)N(Cc3cccc4ccccc34)C1=C[C@H](COCc1ccccc1)O[C@@H]2C,.,.,.,.,-,.
COc1ccc(-n2c(C)nc3cc(C(=O)NCCN4CCOCC4)ccc32)cc1,-,-,?,-,-,23270
O=S(=O)(c1ccccc1)c1ncc(C(F)(F)F)cc1Cl,-,-,-,-,-,-
CCOC(=O)N1CCN(C(=O)C2CCN(S(=O)(=O)c3c(C)cc(C)cc3C)CC2)CC1,-,-,-,-,-,16613
Cc1ccc([N+](=O)[O-])cc1NC(=S)NC(=O)CC(C)(C)C,-,-,-,-,-,19100
CC(NC(=O)NC12CC3CC(CC(C3)C1)C2)C1CCCO1 (centres undefined),-,-,?,-,-,21432
COc1cccc(CN2CCN(Cc3ccccc3C(F)(F)F)CC2)c1,-,-,-,-,-,-
Cc1cc(Cl)ccc1OCC(=O)Nc1ccncc1,-,-,-,-,-,-
C/C(N)=C(/C#N)C(=O)CSc1nc2ccc(C)cc2[nH]1,-,-,-,-,-,16421
CC1(C)NC(C)(C)C(O)(C(N)=O)C1=O (centres undefined),-,-,-,-,-,23198
O=C(OC12CCCN(C1)/C(=C/c1ccc(Cl)cc1)C2)c1ccc(Cl)cc1 (centres undefined),.,.,.,.,-,.
CC(C)(C)c1ccc(-c2nnc(SCC(=O)Nc3ccc(Oc4ccccc4)cc3)n2Cc2ccco2)cc1,.,.,.,.,-,.
COCCNc1cc(C)nc2c3c(C)cc(C)nc3nn12,-,-,-,-,-,23058
O=c1[nH]c2cc(Br)c(Br)nc2[nH]1,.,.,.,.,-,.
SMILES,BoNT-F LC inh,3CLpro inhibitor,BoNT-A LC inh2,Anthrax LF inh2,CCHFV vOTU inh,Autofluor counter
C/C(CCc1ccc2c(c1)OCO2)=N\NC(=O)c1ccccc1,-,-,-,-,-,-
CCc1c(C)c2ccc(OCC(=O)OC(C)C)c(C)c2oc1=O,-,-,-,-,-,24390
Cc1ccc(NC(=O)C2CCCN(S(=O)(=O)c3ccc4c(c3)oc(=O)n4C)C2)nc1 (centres undefined),-,-,-,-,30,-
CC(=O)c1ccc(NC(=O)NC2CCCCN(Cc3ccc(Cl)cc3)C2=O)cc1 (centres undefined),.,.,.,.,-,.
C=CCn1c(SCC(=O)Nc2ccc3c(c2)OCO3)nnc1-c1cc(Br)ccc1O,-,-,-,-,-,24540
CN=C1S/C(=C\c2cc(C)n(-c3ccccc3F)c2C)C(=O)N1C,-,-,-,-,-,20537
Cc1ccc(-n2c(SCc3cccc(F)c3)nc3sc4c(c3c2=O)CCCC4)cc1,.,.,.,.,-,.
Nc1nnc(SCc2ccc(F)cc2Cl)s1,-,-,-,-,.,21708
COc1ccc(NC(=O)C(NC(=O)OC(C)(C)C)C(C)OCc2ccccc2)cc1 (centres undefined),-,-,?,-,-,21191
CC1CCCCN1C(=O)CSc1nc2ccsc2c(=O)n1Cc1ccccn1 (centres undefined),-,-,-,-,-,19850
COc1ccc(C2=NOC3(CC(=O)N(c4ccc5ccccc5c4)C3=O)C2)c(OC)c1 (centres undefined),-,-,?,-,-,17080
CCCCS(=O)(=O)N1CCCc2nc(-c3ccccc3)ccc21,.,.,.,.,-,.
